# DAX1 inh-1: DAX1 (NR0B1) inhibitors, primary screen, cell-based, HEK293, Gal4-DAX1, luciferase luminescence. Nuclear receptor subfamily 0 group B member 1 (Homo sapiens), P51843. HEK293 Gal4-DAX1 luciferase reporter. inhibition, % at 6.75 µM. hit rate 0.99% among 340,000. AID 504766, 2011;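 active means inhibition above the mean over all tested compounds plus 3 SD, cut at about 4.2% in these data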;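 further: 0% = DAX1-transfected cells with DMSO and 100% = empty-vector control cells with DMSO; inhibition shows as a rise in luminescence from relieved DAX1 repression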
# DAX1 inh-2: DAX1 (NR0B1) inhibitors on StAR promoter, primary screen, cell-based, luminescence, SF-1 (NR5A1), full-length DAX-1; hit rate 1.1% among 370,000; HEK293T StAR-luciferase reporter, SF-1/DAX-1 repression relief; inhibition, % at 6.8 µM;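 active means inhibition above the mean over all tested compounds plus 3 SD, cut at about 3.6% in these data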;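 further: 0% = DAX-1 cells with DMSO and 100% = cells lacking DAX-1 with DMSO; higher inhibition means more luminescence from relief of DAX-1 repression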
# hcDAF12 agonist: H. contortus DAF-12 nuclear receptor activators, primary screen, cell-based, luminescence, HEK293, lit1-tk-luc reporter. hit rate 1.4% among 370,000. HEK293 hcDAF-12 lit1-tk-luc reporter; 0% DMSO, 100% Δ7-dafachronic acid. activation, % at 6.8 µM;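 active means activation above the mean of all tested compounds plus 3 SD, cut at about 5.5% in these data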;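 further: 100% = response to 3 µM Δ7-dafachronic acid high control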
# ssDAF12 agonist: S. stercoralis DAF-12 nuclear receptor activators, primary screen, cell-based, luminescence, HEK293, GRIP1 co-expression, lit1-tk-luc. Nuclear hormone receptor DAF-12 (Strongyloides stercoralis). activation, % at 6.8 µM. hit rate 1% among 370,000. HEK293 ssDAF-12/GRIP1 lit1-tk-luc reporter; % of 3 µM dafachronic acid response;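 active means activation above the mean over all tested compounds plus 3 SD, cut at about 0.9% in these data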;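 further: 0% = DMSO-only wells and 100% = 3 µM delta7-dafachronic acid wells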
# hgDAF12 agonist: H. glycines DAF-12 receptor agonists, primary screen, cell-based, luminescence, HEK293, GAL4 fusion, UAS-luciferase; HEK293 GAL4-hgDAF12 UAS-luciferase reporter, agonist luminescence; normalized to butyrate control; activation, % at 6.8 µM; hit rate 1.8% among 370,000; AID 687014, 2013;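 active means activation above a cutoff set at the mean of all screened compounds plus 3 SD, cut at about 10% in these data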;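 further: 0% = DMSO wells and 100% = sodium butyrate wells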
# SMARCA2 activ: SMARCA2 (BRM) function activators, primary screen, cell-based, luminescence, high throughput; AID 652017, 2013; MG213 cells, MMTV-luciferase reporter, dexamethasone, overnight; activation, % at 9.1 µM; hit rate 1% among 370,000; in the data active means activation above about 7.8%;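 further: 0% = vehicle wells and 100% = reference activator wells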
# DAX1 conf: DAX1 (NR0B1) inhibitors relieving SF-1 repression, confirmation, cell-based, luminescence, HEK293T, full-length DAX-1, SF-1 activated StAR promoter | inhibition, % at 6.8 µM | HEK293T StAR-promoter luciferase reporter, SF-1/DAX-1 repression | shares compounds with DAX1 inh-2 | AID 652134, 2013 | hit rate 87% among 2,400;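 active means inhibition above the average of every tested compound plus 3 SD, cut at about 3.8% in these data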;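 further: 0% = DAX-1 cells with DMSO and 100% = no DAX-1 control cells with DMSO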
# SF1 mutant ctr: StAR reporter signal changes without DAX1, counter-screen for DAX1 inhibitor project, cell-based, luminescence, AF-2 mutant SF-1, transactivation; shares compounds with DAX1 inh-2; HEK293 StAR-luciferase, SF-1 AF2 mutant; inhibition, % at 6.8 µM; hit rate 78% among 2,400;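 active means inhibition above the mean of all tested compounds plus 3 SD, cut at about 3% in these data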;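 further: 0% = DAX-1 transfected cells with DMSO and 100% = cells without DAX-1 with DMSO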
# SMARCA2 act conf: SMARCA2 (BRM) function activators, confirmation, cell-based, luminescence, triplicate; MG213 cells, MMTV-luciferase with dexamethasone, overnight; MG213 cells expressing E1A, Rb sequestered; DMSO wells 0%, reference activator 100%; activation, % at 9.1 µM; hit rate 30% among 3,500; shares compounds with SMARCA2 activ;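 active means activation above its plate's cutoff, the mean activation of tested wells plus 3 SD, cut at about 7.9% in these data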
# VP16 Luc act: GAL4-VP16 luciferase reporter activation, counter-screen for SMARCA2 (BRM) activator project, cell-based, pG5luc, luminescence, high throughput | hit rate 41% among 3,500 | HEK293 GAL4-VP16 pG5luc reporter; scaled: DMSO wells 0%, SAHA wells 100% | activation, % at 9.1 µM | shares compounds with SMARCA2 activ;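 active means activation above the solvent-only control well mean plus 3 SD, averaged across control plates, cut at about 5.2% in these data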
# LXRb hcDAF ctr: LXR agonists, Gal4 luciferase reporter, confirmation, counter-screen for hcDAF-12 agonist project, cell-based, luminescence, HEK293, H. contortus campaign; shares compounds with hcDAF12 agonist; AID 743027, 2013; 3,400 tested, under 10 active; HEK293 Gal4-LXR tk-luc reporter, 24 h; normalized: DMSO 0%, positive control 100%; activation, % at 6.8 µM;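 active means mean percent activation of the reporter above a cutoff set as the average over tested compounds plus their standard deviation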
# Target sequence (P55055 whole entry, looked up, the tested form may be a part): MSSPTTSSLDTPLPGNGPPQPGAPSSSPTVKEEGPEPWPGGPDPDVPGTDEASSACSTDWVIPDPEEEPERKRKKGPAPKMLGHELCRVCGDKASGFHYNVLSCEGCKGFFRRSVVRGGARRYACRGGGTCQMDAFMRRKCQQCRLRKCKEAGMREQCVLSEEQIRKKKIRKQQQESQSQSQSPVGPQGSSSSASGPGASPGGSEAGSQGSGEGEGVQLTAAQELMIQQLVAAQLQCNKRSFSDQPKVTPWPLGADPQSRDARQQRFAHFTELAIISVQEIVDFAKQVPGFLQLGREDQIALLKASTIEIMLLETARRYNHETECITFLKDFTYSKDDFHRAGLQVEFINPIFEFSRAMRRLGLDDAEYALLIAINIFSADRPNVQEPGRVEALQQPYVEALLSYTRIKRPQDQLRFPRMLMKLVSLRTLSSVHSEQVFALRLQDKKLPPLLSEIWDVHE
# hcDAF12 conf: H. contortus DAF-12 receptor agonists, confirmation, cell-based, luminescence, HEK293, lit1-tk-luc, triplicate; shares compounds with hcDAF12 agonist; hit rate 61% among 3,400; activation, % at 6.8 µM; HEK293 hcDAF-12 lit1-tk-luc reporter; % of Δ7-dafachronic acid response;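 active means mean activation across triplicate tests above the threshold derived from the earlier primary screen, cut at about 5.5% in these data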;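 further: 0% = DMSO only wells and 100% = 3 µM Δ7-dafachronic acid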
# hgDAF12 ag: H. glycines DAF-12 receptor agonists, confirmation, cell-based, luminescence, HEK293, GAL4-LBD fusion; shares compounds with hgDAF12 agonist; HEK293 GAL4-hgDAF12 luciferase reporter, agonist mode; percent of butyrate response; activation, % at 6.8 µM; hit rate 80% among 3,300; AID 743050, 2013;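 active means mean activation over triplicate wells above the hit cutoff derived from the earlier primary screen, cut at about 11% in these data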;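 further: 0% = DMSO low control and 100% = 2 mM sodium butyrate high control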
# LXR ag 2: LXR agonists, Gal4 luciferase reporter, confirmation, counter-screen for hgDAF-12 agonist project, cell-based, luminescence, HEK293, H. glycines campaign. shares compounds with hgDAF12 agonist. 3,300 tested, under 10 active. 24 h. activation, % at 6.8 µM. AID 743051, 2013;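 active means mean activation of the triplicate above a set limit carried over from the primary screen, none filed active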
# * = called active by the depositor; · = no result given. Only some compounds are listed: those with a hit (about 4.8% of all), similar ones and a draw of the others.
SMILES,DAX1 inh-1,DAX1 inh-2,hcDAF12 agonist,ssDAF12 agonist,hgDAF12 agonist,SMARCA2 activ,DAX1 conf,SF1 mutant ctr,LXRb hcDAF ctr,hcDAF12 conf,hgDAF12 ag,LXR ag 2,others
CC(C)Cc1nnc(NC(=O)c2ccc3c(c2)OCCO3)s1,0,8.1*,5.8*,0,15*,5,15*,7.1*,·,·,13*,1,
Cc1ccc2cc(NC(=O)CC(CC(=O)O)c3ccccc3)ccc2n1 (configuration not stated),2,0,-1,-1,0,-3,·,·,·,·,·,·,
Cn1cccc1C(=O)OCC(=O)c1c[nH]c2ccccc12,4,4.7*,11*,0,14*,6,16*,8.1*,1,6.3*,14*,1,
COC(=O)[C@H](C(C)C)N1CCc2nnn(Cc3ccccc3)c2-c2cc(F)ccc2S1(=O)=O,·,0,-2,-1,1,0,·,·,·,·,·,·,
CCSc1ccc(-c2ccc(C)cc2)nn1,1,11*,11*,0,20*,13*,17*,7.4*,2,6.1*,17*,1,SMARCA2 act conf=14*;VP16 Luc act=9.5*
C(=N\Nc1ccccn1)/c1ccc2c(c1)OCCO2,1,5.6*,6.0*,1,27*,2,15*,9.4*,·,·,22*,1,
O=C(O)c1ccccc1C(=O)Nc1ccc(-c2csc(-c3ccccc3)n2)cc1,1,0,1,-1,16*,9.5*,·,·,·,·,6,0,SMARCA2 act conf=5;VP16 Luc act=9.5*

# Source: PubChem (The Scripps Research Institute Molecular Screening Center)
